About 2,000 (41%) of roughly 4,900 compounds were called active.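 How the source made its calls: active means thallium signal drop beyond 5 SD of the untreated control mean, on both duplicate plates; inactive means the rest.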 So high a share suggests a set chosen from earlier hits. Not all results are given here.

This assay in a line: nonspecific activity without KCNK9 expression – cell-based, second counter screen, non-induced KCNK9-HEK293, counter-screen for KCNK9 inhibitor project, confirmation (AID 492997).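 On inhibition: plate controls were buffer only IC0 wells for no effect and SID17386958 at its maximal inhibitory level for full effect.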 The conditions noted are these: non-induced KCNK9-HEK293, FluxOR thallium flux, at 10 µM; stronger effect = higher value.
For the molecule `CCCCCCN=C(CC)c1c(O)n(CCCC)c(=O)[nH]c1=O`, the inhibition is 32% (active).

In the case of `CC(C)n1c(=O)c(C=Nc2ccc(Br)cc2)c(O)n(Cc2ccco2)c1=O`, the inhibition entry is “inactive”.

Turning to `CC(C)(C)c1ccc(OC(=O)N2CCCCC2)cc1`, the inhibition entry is “inactive”.

Turning to `CCOC(=O)C1SC2(C(F)(F)C(F)F)CC1(O)c1c(c(OC)c3occc3c1OC)O2` (stereo unspecified), the inhibition entry was “inactive”.

On to `CCCCCCCCCCCCn1ccc(=N)cc1`, for which the inhibition was 29.5% (active).

For `CC(C)(C)c1ccc(CN2C(=O)CN=C(c3ccccc3)c3ccccc32)cc1`, the inhibition is 50% (active).

Source of the values: PubChem BioAssay AID492997 (Johns Hopkins Ion Channel Center, 2010).
